USP30 block = inhibitors of human USP30 deubiquitinase. Q70CQ3. purified USP30, Ub-rhodamine cleavage fluorescence. inhibition, % at 25 µM. 47,000 tested, 5.3% active
Target sequence (Q70CQ3 whole entry, looked up): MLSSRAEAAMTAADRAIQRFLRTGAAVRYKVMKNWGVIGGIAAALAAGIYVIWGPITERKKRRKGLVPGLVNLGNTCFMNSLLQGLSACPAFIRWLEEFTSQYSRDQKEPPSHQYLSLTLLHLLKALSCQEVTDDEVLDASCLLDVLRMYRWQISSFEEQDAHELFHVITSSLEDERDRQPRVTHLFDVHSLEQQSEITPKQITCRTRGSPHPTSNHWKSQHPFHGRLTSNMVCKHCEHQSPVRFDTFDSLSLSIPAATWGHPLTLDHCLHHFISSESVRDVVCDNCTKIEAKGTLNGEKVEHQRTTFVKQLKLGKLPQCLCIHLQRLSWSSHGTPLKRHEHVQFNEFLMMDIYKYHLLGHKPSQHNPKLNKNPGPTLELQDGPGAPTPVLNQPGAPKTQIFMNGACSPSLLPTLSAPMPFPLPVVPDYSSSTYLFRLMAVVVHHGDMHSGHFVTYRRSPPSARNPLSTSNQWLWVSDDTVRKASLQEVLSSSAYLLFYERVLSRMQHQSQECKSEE
USP10 block = inhibitors of human USP10 deubiquitinase; purified USP10, Ub-rhodamine fluorescence, 60 min; inhibition, % at 20 µM; 47,000 tested, 1.1% active
USP17 inh = inhibitors of human USP17 deubiquitinase | purified USP17, Ub-rhodamine cleavage fluorescence, 3 h | inhibition, % at 50 µM | 47,000 tested, 6.5% active
USP28 inh = blocks human USP28 ubiquitin-rhodamine cleavage; inhibition, % at 25 µM; purified USP28, Ub-rhodamine cleavage fluorescence, 30 min; AID 1645857; 47,000 tested, 3% active; Q96RU2
USP8 block = inhibitors of human USP8 deubiquitinase | P40818 | purified USP8, Ub-rhodamine cleavage fluorescence, 30 min | inhibition, % at 20 µM | 47,000 tested, 4.2% active | AID 1645853
Of the large screens only hits and unclear results are named; the others gave an inactive call. Only some compounds are listed: those with a hit (about 13% of all), similar ones and a draw of the others. No stated cut-off is given here; in the data, active means inhibition above about 30%; inactive means the rest.

Cc1ccccc1CC(=O)NC1(c2nc(-c3cccnc3)no2)CCCCC1	none
Cc1ccc(Cn2nc(C)cc2C(=O)Nc2cccc(C(F)(F)F)c2)cc1	none
O=C(Nc1ccc(Cl)cc1F)c1cc(-c2cccnc2)n[nH]1	USP30 block 40.5
O=C(C1CCC1)N1C[C@H]2C[C@H]3[C@](C1)(CN(Cc1ccc(Cl)cc1)S3(=O)=O)O2	none
CCN1CC[C@@]2(C(=O)N3CCOCC3)CCN(C(=O)CC(C)C)CC[C@@H]12	none
COc1ccc(CN2CCC([C@@H]3C[C@H](C(F)(F)F)n4ncnc4N3)CC2)cc1OC	none
Cc1cc(=O)n(CC(=O)Nc2ccccc2F)c(Nc2ccc(F)cc2)n1	USP30 block 83, USP17 inh 44, USP28 inh 39
CCc1nn2c(CNC(=O)Cc3ccccc3Cl)c(C)nc2s1	none
O=C(NC1CC1)c1c(NC(=O)C23CC4CC(CC(C4)C2)C3)sc2c1CCCC2	none
Cc1ccc(Cn2c(C(=O)Nc3cccnc3)cc3sccc32)cc1	USP17 inh 42, USP8 block 43
CCC1CN(S(=O)(=O)c2ccc3c(c2)NC(=O)CCS3)c2cc(C)ccc2O1 (stereo unspecified)	USP30 block 43.4
COc1ccc(-c2csc3ncn(CC(C)=O)c(=O)c23)cc1	none
CCc1nc2c(NC(=O)C3CCCCC3)cccn2n1	none (no result: USP17 inh)
CO[C@@H]1C(=O)CC[C@]2(CO2)[C@@]1(O)[C@@]1(C)O[C@@H]1CC=C(C)C	none
Brc1ccc(Sc2cnns2)cc1	USP28 inh 37.8
CCn1cc(C(=O)Nc2ccc3ccccc3c2)c(=O)c2ccc(C)nc21	USP17 inh 33
O=C(CCn1c(=O)c2ccccc2n(Cc2cccc([N+](=O)[O-])c2)c1=O)N1CC=C(c2ccccc2)CC1	USP30 block 39
N#Cc1ccc(Cn2nnc(-c3cccc(Cl)c3)n2)cc1	USP28 inh 73
COc1ccc(OC)c(NC(=O)CS(=O)(=O)c2cn(CC(=O)N3CCC(C)CC3)c3ccccc23)c1	USP17 inh 51.0, USP8 block 31.7
Cn1c(=O)n(C2CCN(Cc3ccoc3)CC2)c2ncncc21	none
CCOc1ccc(NC(=O)Cn2c(-c3ccccc3)cc(C(C)=O)c2C)cc1	USP30 block 37, USP8 block 36 (no result: USP17 inh)
Cc1ccc(NC(=O)c2cc(-c3ccncc3)n[nH]2)cc1Cl	USP28 inh 36
CC(NC(=O)c1ccccc1)c1nc2ccccc2n1CC(=O)Nc1ccc(F)cc1 (stereo unspecified)	USP17 inh 39.3, USP8 block 66.1
Cc1c(OCc2ccccc2)noc1C1CCN(C(=O)CCN)CC1	USP28 inh 41
Cc1ccnn1CCC(=O)N1CCc2nc3ccccc3c(=O)n2CC1	none
Cc1cc(NS(=O)(=O)c2ccc(NC(=O)c3ccc(N4CCCC4)c([N+](=O)[O-])c3)cc2)no1	USP10 block 31.4
CN(C)c1ccc(/C=N/NC(=O)c2ccc(Cl)cc2)cc1	USP17 inh 88, USP8 block 51
COc1ccc(C(C(=O)NC2CCCC2)N(Cc2ccccc2Cl)C(=O)c2ccco2)cc1 (stereo unspecified)	USP30 block 35
CN(C)c1nc2cc(C(=O)N3CCCC3)sc2n1-c1ccccc1	USP8 block 57
CCNC(=O)N1C2CCC(O)(CC2)C1CN1CCOCC1 (stereo unspecified)	none
COc1cccc(CNC(=O)c2ccc(CSc3nc4ccncc4n3Cc3ccccc3F)cc2)c1	USP30 block 53.7, USP17 inh 35.8, USP28 inh 34.2
CNc1nc2c(c(=O)n1Cc1ccccc1)CN(C(=O)c1ccc(CN)cc1)CC2	USP17 inh 59.1
Cc1cc(C)cc(NC(=O)CSc2ccc(-c3ccncc3)nn2)c1	USP30 block 55.0
O=C(c1c2c(N3CCCC3)ncnc2n2ccccc12)N1CCCC1	USP8 block 66.7
COCCn1ccc2nc(C)c(C(=O)Nc3ccc4c(c3)OCO4)cc2c1=O	USP8 block 75
O=C(NCc1cccs1)c1cc(OCc2ccccc2)nc2ccccc12	none
Cc1cccc(-n2nnc3c(=O)n(CC(=O)Nc4ccc5c(c4)OCO5)cnc32)c1	USP8 block 31
O=C(COc1ccc(Cl)cc1)N1CCc2[nH]nc(-c3ccc(Cl)cc3)c2C1	USP30 block 33
O=C(CC1CCCC1)Nc1cc(F)c2nc(N3CCOCC3)ccc2c1	USP8 block 71
CCc1cccc(C)c1NC(=O)Cn1c(C(C)NC(=O)c2ccc(C)cc2)nc2ccccc21 (stereo unspecified)	USP30 block 53.8, USP10 block 44.5, USP17 inh 61.0, USP28 inh 40.3, USP8 block 75.1
COc1cc(C2CC(=O)Nc3ccc4ccccc4c32)ccc1O (stereo unspecified)	none

Screens (PubChem)
